Data: PubChem BioAssay (Tox21)
Records with an inconclusive call do not appear. Active and inactive are the calls of the source. Unless noted, the call rests on the fitted dose curve.

Legend:
[1] = Nuclear factor erythroid 2-related factor 2/antioxidant responsive element (Nrf2/ARE) small molecule agonists: qHTS cell viability counter screen in human keratinocytes (AID 1919968; active means well fitted curve in the direction sought with a large enough effect in the repeat runs; an effect the other way counts as inactive or inconclusive; further: nearly all actives have a fitted effect of over 55% in size)
Method in brief: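 Seed 1,500 KeratinoSens cells per well, then incubate 5 h at 37 C/5% CO2. Add compounds in DMSO and incubate 23 h. Add CellTiter-Fluor, wait 1 h and read fluorescence.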

[2] = Nuclear factor erythroid 2-related factor 2/antioxidant responsive element (Nrf2/ARE) small molecule agonists: luciferase reporter gene qHTS assay in human keratinocytes (AID 1919969); further: nearly all actives have a fitted effect of over 35% in size
[3] = biological target: Gonadotropin-releasing hormone receptor (Homo sapiens) (UniProt P30968); test: Human gonadotropin-releasing hormone receptor (GnRHR) small molecule agonists, calcium flux assay in GnRHR-HEK293 cells (AID 1920063); further: nearly all actives have a fitted effect of over 35% in size
Gonadotropin-releasing hormone receptor (Homo sapiens), sequence (P30968 whole entry, looked up): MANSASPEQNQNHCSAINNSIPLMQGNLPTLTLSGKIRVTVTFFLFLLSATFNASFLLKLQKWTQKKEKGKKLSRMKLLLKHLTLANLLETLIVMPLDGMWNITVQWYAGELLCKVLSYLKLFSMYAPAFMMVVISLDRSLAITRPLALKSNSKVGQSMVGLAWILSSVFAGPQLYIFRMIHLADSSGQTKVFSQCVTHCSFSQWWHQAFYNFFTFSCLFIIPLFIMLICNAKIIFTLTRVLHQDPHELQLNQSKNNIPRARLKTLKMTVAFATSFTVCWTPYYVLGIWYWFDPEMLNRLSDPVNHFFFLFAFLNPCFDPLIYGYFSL
Method in brief: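 Cells: HEK293 stably expressing human GnRHR. Steps: overnight (18 h) culture, 1 h calcium dye loading at 37 C, compound addition, kinetic fluorescence read at 480/540 nm. Each compound tested at 15 concentrations in triplicate.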

[4] = biological target: KiSS-1 receptor (Homo sapiens) (UniProt Q969F8); test: Human kisspeptin (KISS1R) small molecule agonists, calcium flux assay in KISS1R-HEK293 cells (AID 1920064; active means well fitted curve in the direction sought with a large enough effect in the repeat runs; an effect the other way counts as inactive or inconclusive)
KiSS-1 receptor (Homo sapiens), sequence (Q969F8 whole entry, looked up): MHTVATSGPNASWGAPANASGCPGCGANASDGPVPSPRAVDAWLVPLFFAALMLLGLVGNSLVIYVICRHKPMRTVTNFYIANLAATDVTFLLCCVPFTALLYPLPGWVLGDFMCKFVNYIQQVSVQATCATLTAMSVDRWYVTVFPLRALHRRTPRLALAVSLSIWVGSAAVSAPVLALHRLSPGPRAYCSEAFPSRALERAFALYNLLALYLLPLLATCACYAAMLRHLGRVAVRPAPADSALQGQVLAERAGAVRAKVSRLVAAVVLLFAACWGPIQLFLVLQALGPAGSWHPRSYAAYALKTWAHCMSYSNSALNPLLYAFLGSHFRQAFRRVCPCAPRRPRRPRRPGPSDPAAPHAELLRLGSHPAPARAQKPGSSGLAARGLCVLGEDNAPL
Method in brief: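 Cells plated and incubated 18 h; dye added, 1 h at 37 C; compounds in DMSO pinned in; signal read at 480/540 nm every second for 3 min. Each compound tested at 15 concentrations in triplicate.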

[5] = G protein-coupled receptor (GPCR) small molecule agonists, calcium flux assay: HEK293 wild type cell line counter screen (AID 1920065)
Method in brief: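 Counter-screen of the Tox21 10K library for non-specific calcium release: dye-loaded cells received compounds in DMSO and were monitored by kinetic fluorescence (480/540 nm, 3 min). Fifteen concentrations, run in triplicate.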

[6] = p53 small molecule agonists, cell-based qHTS assay with human liver microsomes (AID 1963577)
Method in brief: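 Compounds act here after metabolic activation: human liver microsomes and NADPH, both at 0.5 mg/mL final, were co-added to p53RE-bla cells. Incubation ran 16 h at 37 C, followed by LiveBLAzer detection.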

[7] = p53 small molecule agonists, cell-based qHTS assay with rat liver microsomes (AID 1963578)
Method in brief: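 Read-out is beta-lactamase reporter fluorescence (LiveBLAzer, 2 h, room temperature, dark) in p53RE-bla cells treated 16 h at 37 C with compound, rat liver microsomes and NADPH, both 0.5 mg/mL final.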

[8] = p53 small molecule agonists, cell-based qHTS assay with human liver microsomes: qHTS cell viability counter screen (AID 1963579); further: nearly all actives have a fitted effect of over 45% in size
Method in brief: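 Cells carrying the p53 response-element beta-lactamase reporter are treated for 16 h at 37 C with test compounds in the presence of human liver microsomes and NADPH (both 0.5 mg/mL final); ATP-based CellTiter-Glo luminescence then reports viability.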

[9] = p53 small molecule agonists, cell-based qHTS assay with rat liver microsomes: qHTS cell viability counter screen (AID 1963580); further: nearly all actives have a fitted effect of over 45% in size
Method in brief: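 In HCT-116 cells carrying a p53 response element-bla reporter, compounds were metabolically activated in situ by rat liver microsomes with NADPH over 16 h. Cell ATP content then served as the cytotoxicity measure.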

[10] = p53 small molecule agonists, cell-based qHTS assay: qHTS cell viability counter screen (AID 1963581); further: nearly all actives have a fitted effect of over 45% in size
Method in brief: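 Cells: HCT-116 with p53 response element-driven beta-lactamase. Treatment: 16 h, 37 C, compounds in DMSO. Read: CellTiter-Glo luminescence after 30 min RT.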

[11] = p53 small molecule agonists, cell-based qHTS assay (AID 1963582; active means well fitted activation curve with a large enough effect in the signal ratio in the repeat runs, not every such curve was filed as active; the % refers to the signal ratio)
Method in brief: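 Quantitative HTS in p53RE-bla cells: after a 5 h settling period, compounds delivered in DMSO were left on cells for 16 h at 37 C, and reporter induction was measured as fluorescence following 2 h substrate loading.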

[12] = biological target: 5-hydroxytryptamine receptor 2A (Homo sapiens) (UniProt P28223); test: 5-hydroxytryptamine receptor 2A (HTR2A) small molecule antagonists, cell-based qHTS assay (AID 1963586); further: nearly all actives have a fitted effect of over 45% in size
5-hydroxytryptamine receptor 2A (Homo sapiens), sequence (P28223 whole entry, looked up): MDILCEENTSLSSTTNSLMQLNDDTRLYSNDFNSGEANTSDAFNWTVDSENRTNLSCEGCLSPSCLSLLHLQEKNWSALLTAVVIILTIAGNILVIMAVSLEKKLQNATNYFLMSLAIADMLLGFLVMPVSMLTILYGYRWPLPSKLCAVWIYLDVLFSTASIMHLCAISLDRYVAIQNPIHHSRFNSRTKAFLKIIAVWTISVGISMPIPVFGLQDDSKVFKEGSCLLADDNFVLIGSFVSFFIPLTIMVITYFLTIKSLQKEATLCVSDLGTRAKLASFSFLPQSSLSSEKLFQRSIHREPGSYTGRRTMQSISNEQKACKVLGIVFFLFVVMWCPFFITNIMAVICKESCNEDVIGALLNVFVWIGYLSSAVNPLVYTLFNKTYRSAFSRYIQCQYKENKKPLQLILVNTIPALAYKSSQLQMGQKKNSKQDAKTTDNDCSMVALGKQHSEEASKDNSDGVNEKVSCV
Method in brief: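 Antagonist-mode intracellular calcium assay: DOI (4 nM) added after 5 min compound pre-incubation at room temperature to dye-loaded HTR2A-CHO cells. Fluorescence followed for 3 min, sampled every second.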

[13] = biological target: 5-hydroxytryptamine receptor 2A (Homo sapiens) (UniProt P28223); test: 5-hydroxytryptamine receptor 2A (HTR2A) small molecule agonists, cell-based qHTS assay (AID 1963587); further: nearly all actives have a fitted effect of over 30% in size
Method in brief: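 HTR2A-CHO cells, plated 18 h at 37 C/5% CO2, dye-loaded 1 h at 37 C; compounds in DMSO added by pin tool (agonist mode). Intracellular calcium flux read as kinetic fluorescence on FDSS over 2 min at 1 s intervals.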

[14] = biological target: Muscarinic acetylcholine receptor M1 (Homo sapiens) (UniProt P11229); test: Cholinergic receptor muscarinic 1 (CHRM1) small molecule antagonists, cell-based qHTS assay (AID 1963588); further: nearly all actives have a fitted effect of over 40% in size; further: potency means the concentration at half of the fitted maximal effect
Muscarinic acetylcholine receptor M1 (Homo sapiens), sequence (P11229 whole entry, looked up): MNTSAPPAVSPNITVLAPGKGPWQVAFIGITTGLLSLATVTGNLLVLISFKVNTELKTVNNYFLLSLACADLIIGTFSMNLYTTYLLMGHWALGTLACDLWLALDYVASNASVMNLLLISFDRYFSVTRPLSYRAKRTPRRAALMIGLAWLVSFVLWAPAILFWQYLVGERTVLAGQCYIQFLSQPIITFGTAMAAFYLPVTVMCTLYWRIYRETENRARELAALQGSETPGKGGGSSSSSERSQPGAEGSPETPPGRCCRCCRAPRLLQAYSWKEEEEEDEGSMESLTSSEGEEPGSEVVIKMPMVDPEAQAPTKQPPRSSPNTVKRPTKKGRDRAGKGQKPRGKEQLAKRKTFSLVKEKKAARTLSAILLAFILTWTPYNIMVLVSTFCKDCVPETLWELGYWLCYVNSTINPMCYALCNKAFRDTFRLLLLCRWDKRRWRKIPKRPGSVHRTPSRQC
Method in brief: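 CHRM1-CHO calcium-flux assay, antagonist mode. Cells were seeded 18 h, dye-loaded 1 h at 37 C and given compound for 5 min at RT, then acetylcholine was added at 50nM. FDSS fluorescence was read 3 min; 15 concentrations, three runs.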

[15] = biological target: Muscarinic acetylcholine receptor M1 (Homo sapiens) (UniProt P11229); test: Cholinergic receptor muscarinic 1 (CHRM1) small molecule agonists, cell-based qHTS assay (AID 1963589); further: nearly all actives have a fitted effect of over 35% in size
Method in brief: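 Agonist-mode qHTS in CHO cells stably carrying human muscarinic M1. Intracellular calcium is tracked by fluorescence every second after compound transfer; each compound runs at 15 concentrations in three independent runs.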

[16] = cAMP Responsive Elements (CRE) small molecule agonists, cell-based qHTS assay (AID 1963590)
Method in brief: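 Agonist mode qHTS in CRE-bla HEK 293T cells: compounds dosed from DMSO for 3 h at 37 C/5% CO2, followed by LiveBLAzer B/G FRET substrate for 2 h at room temperature.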

[17] = cAMP Responsive Elements (CRE) small molecule antagonists, cell-based qHTS assay (AID 1963591; active means well fitted inhibition curve with a large enough effect in the signal ratio in the repeat runs, not every such curve was filed as active; the % refers to the signal ratio)
Method in brief: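 Antagonist mode: test compounds are co-incubated with the adenylyl cyclase activator NKH477 (0.25 uM final) on CRE-bla HEK293T cells for 3 h at 37 °C, followed by LiveBLAzer substrate loading.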

[18] = biological target: Beta-2 adrenergic receptor (Homo sapiens) (UniProt P07550); test: Adrenergic beta2 receptor (ADRB2) small molecule antagonists, cell-based qHTS assay (AID 1963592); further: series mostly up to about 92 µM; nearly all actives have a fitted effect of over 50% in size
Beta-2 adrenergic receptor (Homo sapiens), sequence (P07550 whole entry, looked up): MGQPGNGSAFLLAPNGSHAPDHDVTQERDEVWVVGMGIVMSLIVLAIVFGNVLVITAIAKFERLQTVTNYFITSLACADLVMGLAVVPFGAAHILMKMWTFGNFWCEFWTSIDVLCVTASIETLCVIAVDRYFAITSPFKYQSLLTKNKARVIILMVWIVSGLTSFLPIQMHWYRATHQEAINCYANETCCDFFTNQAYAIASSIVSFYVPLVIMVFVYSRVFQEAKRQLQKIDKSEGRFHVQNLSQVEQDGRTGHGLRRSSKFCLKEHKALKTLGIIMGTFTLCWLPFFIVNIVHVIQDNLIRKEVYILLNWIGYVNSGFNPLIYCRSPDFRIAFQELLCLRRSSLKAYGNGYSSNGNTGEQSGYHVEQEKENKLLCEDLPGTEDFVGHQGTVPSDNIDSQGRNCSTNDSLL
Method in brief: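 Cells (CHO, stable ADRB2 overexpression) incubated 18-20hr at 37C; compounds added from DMSO; agonist mix (1nM isoproterenol, 100uM IBMX, 25uM Ro-20-1724) added; 0.5hr RT; d2-cAMP and anti-cAMP-cryptate added; 1hr RT; 665/615 nm read.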

[19] = biological target: D(2) dopamine receptor (Homo sapiens) (UniProt P14416); test: Dopamine D2 receptor (DRD2) small molecule agonists, cell-based qHTS assay (AID 1963594); further: nearly all actives have a fitted effect of over 35% in size
D(2) dopamine receptor (Homo sapiens), sequence (P14416 whole entry, looked up): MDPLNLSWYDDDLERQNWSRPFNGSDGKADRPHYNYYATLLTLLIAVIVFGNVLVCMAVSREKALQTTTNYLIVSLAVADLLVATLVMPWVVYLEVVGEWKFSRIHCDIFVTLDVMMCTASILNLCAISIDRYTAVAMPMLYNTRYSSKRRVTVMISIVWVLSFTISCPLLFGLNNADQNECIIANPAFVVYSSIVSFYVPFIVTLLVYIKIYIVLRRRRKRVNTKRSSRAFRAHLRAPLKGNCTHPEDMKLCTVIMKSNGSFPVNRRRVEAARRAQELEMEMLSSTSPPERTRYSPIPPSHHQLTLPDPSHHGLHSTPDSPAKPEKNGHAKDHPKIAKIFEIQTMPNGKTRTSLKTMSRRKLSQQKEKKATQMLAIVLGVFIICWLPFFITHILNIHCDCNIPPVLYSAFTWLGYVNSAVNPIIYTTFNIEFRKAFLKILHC
Method in brief: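 HEK293 cells stably expressing DRD2 were cultured 24 h at 37 C, then given Ro20-1724 (0.1 mM final) and compounds for 10 min at room temperature. NKH477 (200nM) was then added for 30 min. cAMP was read by HTRF.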

[20] = biological target: D(2) dopamine receptor (Homo sapiens) (UniProt P14416); test: Dopamine D2 receptor (DRD2) small molecule antagonists, cell-based qHTS assay (AID 1963595; active means well fitted inhibition curve with a large enough effect in the signal ratio in the repeat runs, with a control signal flat; the % refers to the signal ratio)
Method in brief: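 HEK293 cells stably expressing DRD2 were preincubated with 0.1 mM Ro20-1724, then with compound for 10 min at room temperature. Cells were stimulated with 200 nM NKH477 plus 12 nM quinpirole for 30 min, and cAMP was read by HTRF.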
On the % scale 0 is the no-effect control and ±100 the full control effect.

C=COCC1CCC(COC=C)CC1 (stereo not drawn)
inactive: Potency [1] | Potency [2] | Potency [3] | outcome [4] | outcome [5] | Potency [6] | Potency [7] | Potency [8] | Potency [9] | Potency [10] | Potency [11] | Potency [12] | Potency [13] | Potency [14] | Potency [15] | Potency [16] | Potency [17] | Potency [18] | Potency [19] | Potency [20]

CCCC(=O)C(=O)O
active: Potency [14] 10.6 µM
inactive: Potency [1] | Potency [2] | Potency [3] | outcome [4] | outcome [5] | Potency [6] | Potency [7] | Potency [8] | Potency [9] | Potency [10] | Potency [11] | Potency [12] | Potency [13] | Potency [15] | Potency [16] | Potency [17] | Potency [18] | Potency [19] | Potency [20]

N[C@@H](CSCCCO)C(=O)O
inactive: activity change, negative = cytotoxicity [1] 5.92% [at 19 µM] | activity, positive = activation [2] -5.15% [at 19 µM] | activity change [3] -0.573% [at 11.8 µM, stronger effect = higher value] | activation [4] 2.59% [at 15.8 µM] | activation [5] 0.0618% [at 11.8 µM] | activation [6] 1.76% [at 13.5 µM] | activation [7] 4.94% [at 13.6 µM] | activity change, negative = cytotoxicity [8] -3.2% [at 13.5 µM] | activity change, negative = cytotoxicity [9] -10.3% [at 13.5 µM] | activity change, negative = cytotoxicity [10] -10.7% [at 13.5 µM] | activation [11] 9.64% [at 13.5 µM] | activity, negative = inhibition [12] 4.22% [at 12.7 µM] | activation [13] 0.941% [at 15.9 µM] | activity, negative = inhibition [14] -6.77% [at 12.6 µM] | activation [15] -0.169% [at 15.8 µM] | activation [16] 0.961% [at 19 µM] | activity change, negative = inhibition [17] 4.42% [at 18.9 µM] | activity change, negative = inhibition [18] -0.974% [at 19 µM] | activation [19] 5.68% [at 19 µM] | activity change, negative = inhibition [20] 8.57% [at 18.9 µM]

C=C(C)C(=O)OCCN(C)C
inactive: Potency [1] | Potency [2] | Potency [3] | outcome [4] | outcome [5] | Potency [6] | Potency [7] | Potency [8] | Potency [9] | Potency [10] | Potency [11] | Potency [12] | Potency [13] | Potency [14] | Potency [15] | Potency [16] | Potency [17] | Potency [18] | Potency [19] | Potency [20]

CC(C)(C)OC(=O)N1C[C@@H](F)C[C@H]1C(=O)O
inactive: Potency [1] | Potency [2] | Potency [3] | outcome [4] | outcome [5] | Potency [6] | Potency [7] | Potency [8] | Potency [9] | Potency [10] | Potency [11] | Potency [12] | Potency [13] | Potency [14] | Potency [15] | Potency [16] | Potency [17] | Potency [18] | Potency [19] | Potency [20]

CCOC(=O)c1ccccc1
inactive: Potency [1] | Potency [2] | Potency [3] | outcome [4] | outcome [5] | Potency [6] | Potency [7] | Potency [8] | Potency [9] | Potency [10] | Potency [11] | Potency [12] | Potency [13] | Potency [14] | Potency [15] | Potency [16] | Potency [17] | Potency [19] | Potency [20]

N[C@H](C(=O)O)[C@@H](O)c1ccc(O)c(O)c1
inactive: Potency [1] | Potency [2] | Potency [3] | outcome [4] | outcome [5] | Potency [6] | Potency [7] | Potency [8] | Potency [9] | Potency [10] | Potency [11] | Potency [12] | Potency [13] | Potency [14] | Potency [15] | Potency [16] | Potency [18] | Potency [19] | Potency [20]
